Screening data: PubChem BioAssay, The Scripps Research Institute Molecular Screening Center
A selection: hits, their analogues and other compounds. The true share with any hit is near 3.5%.
FBW7 act: human FBW7 E3 ligase activation, primary screen | normalized activity (activation), % at 26.1 µM | 650,000 compounds, 0.13% hits | Q969H0 | AID 1259310 | AlphaScreen FBW7–phospho-cyclin E peptide binding, activator screen; in the data active = normalized activity above about 1.9%;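 note: purified mutant Fbw7 with reduced substrate affinity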
TEAD-YAP inh: TEAD-YAP interaction inhibition; inhibition, % at 9.12 µM; HEK-TIYL cells, TEAD-Gal4/YAP UAS-luciferase luminescence; 640,000 compounds, 1.4% hits; AID 1259422; in the data active = inhibition above about 32%;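 note: 0% = median of test compound wells and 100% = reference inhibitor wells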
GPR151 ag: activates the human receptor GPR151. 650,000 compounds, 1% hits. activation, % at 11.2 µM. PathHunter beta-arrestin GPR151 cells, luminescence. Q8TDV0; in the data active = activation above about 4.9%;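 note: 0% = median of compound wells and 100% = cells with positive control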
MITF primary: human MITF inhibition, primary screen. O75030. AlphaScreen MITF homodimerization, bead proximity signal. inhibition, % at 2.6 µM. 650,000 compounds, 0.91% hits; in the data active = inhibition above about 50%;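 note: 0% = vehicle wells with protein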
Target sequence (O75030 whole entry, looked up): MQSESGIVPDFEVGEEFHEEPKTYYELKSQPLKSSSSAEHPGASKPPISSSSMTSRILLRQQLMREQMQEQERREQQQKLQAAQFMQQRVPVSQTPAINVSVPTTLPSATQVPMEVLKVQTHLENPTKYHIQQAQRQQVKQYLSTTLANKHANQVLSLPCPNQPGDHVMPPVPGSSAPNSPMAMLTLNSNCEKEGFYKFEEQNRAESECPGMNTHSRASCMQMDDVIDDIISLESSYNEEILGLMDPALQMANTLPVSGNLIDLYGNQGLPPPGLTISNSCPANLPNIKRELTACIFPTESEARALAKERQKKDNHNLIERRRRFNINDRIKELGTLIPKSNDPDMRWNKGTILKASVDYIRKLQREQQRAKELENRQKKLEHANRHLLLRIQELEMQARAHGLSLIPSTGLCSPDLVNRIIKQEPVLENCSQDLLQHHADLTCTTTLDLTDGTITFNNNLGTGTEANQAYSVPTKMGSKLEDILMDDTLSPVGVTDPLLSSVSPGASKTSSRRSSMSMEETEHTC
GPR151 conf act: confirmation of human GPR151 activators | shares compounds with GPR151 ag | GPR151 PathHunter beta-arrestin cells, luminescence, 90 min; % of EA-reagent control over plate median | activation, % at 11.2 µM | 6,700 tested, under 10 active | AID 1508609;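 active = mean percent activation across replicates above the confirmation screen cutoff of 4.91%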
GPR119 ag: counter-screen for GPR151 activators: effect on human GPR119; shares compounds with GPR151 ag; GPR119 PathHunter beta-arrestin cells, luminescence, 90 min; 0 = compound-well median, 100 = enzyme-acceptor control; activation, % at 11.2 µM; 6,700 compounds, 0.3% hits;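 active = mean percent activation in the counterscreen above 29.09%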;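 note: counterscreen on off-target GPR119 to flag nonselective hits from the GPR151 activator screen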
* marks the source's active call; other numbers are inactive results; . = no result given; ! = not active in a repeat.

SMILES	FBW7 act	TEAD-YAP inh	GPR151 ag	MITF primary	GPR151 conf act	GPR119 ag
CC(C)(COC(=O)c1cccc2ccccc12)N=C1NS(=O)(=O)c2ccccc21	-0.2	-1.2	6.1*	-7.8	0.8	12.5
O=C(CCN1CCN(C2c3ccccc3-c3ccccc32)CC1)Nc1ccccc1F	-0.1	-3.5	5.1*	6.0	1.4	9.6
CC(C)C(=O)N=C1SC2CS(=O)(=O)CC2N1c1cccc(C(F)(F)F)c1 (configuration not stated)	-0.1	4.8	7.5*	-6.4	0.6	-11.6
COc1ccc(Nc2nnc(Cc3ccccc3Cl)c(=O)[nH]2)c(OC)c1	0.1	5.4	6.4*	-0.8	0.5	11.7
CC(=O)Nc1ccc(OCC(O)CNC2CCCC2)cc1 (configuration not stated)	0.3	-0.9	5.5*	24.4	0.8	12.0
CC(=O)N1CCOc2cc(S(=O)(=O)N3CCC(C(N)=O)CC3)c(Cl)cc21	0.2	0.0	1.4	4.3	.	.
COc1cccc(OC)c1NC(=O)C(=O)Nc1c(C(N)=O)nnn1Cc1ccc(F)cc1	-0.1	-9.1	-0.5	0.8	.	.
CCOc1cccc(C2NC(=O)NC(C)=C2C(=O)OC2CCCCCC2)c1 (configuration not stated)	-0.1	-11.4	5.7*	5.9	-0.3	2.9
CCOc1ccc(-c2cnc(N)n2C)cc1	-0.4	-4.3	5.4*	11.1	1.2	7.0
COc1cc(C2C(C(=O)OC3CCCCC3)=C(C)NC3=C2C(=O)CCC3)ccc1OCc1ccccc1 (configuration not stated)	-0.1	0.5	0.1	2.1	.	.
CN1CCc2cc(C(CNC(=O)Nc3ccc4c(c3)OCO4)N3CCCC3)ccc21 (configuration not stated)	-0.4	-53.2	-1.9	1.5	.	.
CCN(c1ccccc1)S(=O)(=O)c1nnc(NC(=O)c2ccccc2OC)s1	-0.2	2.9	5.0*	-9.0	1.3	5.3
COc1cc([N+](=O)[O-])ccc1N1C(=O)CC(Sc2ccc(Cl)cc2)C1=O (configuration not stated)	0.7	11.0	-0.3	-1.4	.	.
Cc1c(-c2ccc(Cl)cc2)noc1C1CCN(CCc2ccccc2)CC1	-0.1	.	8.2*	8.7	2.1	-0.8
O=C1OC(Nc2ccccc2)c2ccccc21 (configuration not stated)	-0.1	-0.4	-0.7	-10.8	.	.
Cc1ccc(S(=O)(=O)n2ccn(C(=O)c3ccccc3Br)c2=O)cc1	-0.1	-9.2	4.9*	-3.0	-0.9	-13.8
CCOc1ccc(CN2CCNC(=O)C2CC(=O)NCC2(c3ccccc3)CCCC2)cc1 (configuration not stated)	0.0	14.4	8.0*	-6.5	-1.4	-18.5
Cc1onc(-c2ccccc2)c1C(=O)N1CCN(c2ccc([N+](=O)[O-])cc2Cl)CC1	-0.1	3.3	-1.0	1.9	.	.
O=C(O)c1cc(-c2cccnc2)nc2ccc(Br)cc12	0.7	2.4	-0.9	7.4	.	.
CN(CC(=O)NC(c1ccccc1)c1ccccc1)CC(O)COc1ccccc1 (configuration not stated)	-0.1	3.1	0.8	-4.2	.	.
CC(C)n1cc(-c2ccc3cnc(Nc4ccc(-n5cnc(N6CCOCC6)n5)cc4)nc3c2Cl)cn1	-0.1	5.8	1.7	12.4	.	.
CSCCC(C(=O)Nc1ccc(C(C)=O)cc1)N1C(=O)c2ccccc2C1=O (configuration not stated)	0.5	-20.9	-1.0	19.4	.	.
CCCOc1ccc(N2C(=O)CC(N3CCN(C45CC6CC(CC(C6)C4)C5)CC3)C2=O)cc1 (configuration not stated)	0.1	0.7	0.6	-9.2	.	.
COc1ccc(-c2cc(Nc3ccc(Oc4ccccc4)cc3)nc(N)n2)cc1	0.1	-1.9	4.9	7.9	.	.
COc1cccc(-c2nc(C(N)=O)c3[nH]c(=O)n(-c4cccc(C)c4)c3n2)c1	0.0	7.1	-0.8	-4.2	.	.
SMILES	FBW7 act	TEAD-YAP inh	GPR151 ag	MITF primary	GPR151 conf act	GPR119 ag
CCC(C)NS(=O)(=O)c1ccc(F)c(C(=O)Nc2ccc(Cl)cc2C(F)(F)F)c1 (configuration not stated)	0.1	4.6	-0.7	9.9	.	.
CCOC(=O)CN1CC(O)=C(C=NCc2ccccc2)C1=O	0.1	-0.4	7.4*	16.2	0.5	10.0
O=[N+]([O-])c1c(NCCO)cc(N2CCN(c3ccccn3)CC2)c2nonc12	0.0	1.3	1.3	15.0	.	.
CCOC(=O)N1CCC(N2CCN(CCCc3ccccc3)C(CCO)C2)CC1 (configuration not stated)	0.0	6.7	1.0	8.0	.	.
O=C1C(=O)c2ccccc2C(O)=C1c1ccc(F)cc1	-0.1	1.7	-0.2	4.1	.	.
O=C(CN(Cc1ccccc1F)S(=O)(=O)c1ccc(Cl)cc1)NCCCO	-0.1	11.2	6.0*	5.0	0.9	7.8
CC(=O)c1ccc(N2CCN(CC(=O)NCc3cccs3)CC2)cc1	0.1	11.1	0.0	10.1	.	.
COc1ccccc1-c1nc2cc(NC(=O)c3ccc(Cl)cc3Cl)ccc2o1	-0.1	-3.5	0.8	6.1	.	.
O=C(COC(=O)c1ccc(OC(F)F)cc1)Nc1cccnc1Cl	0.4	-3.5	11.5*	12.4	-0.7	4.5
C=CCNC(=O)NC(=O)COC(=O)CC(NC(N)=O)c1ccc(Cl)cc1 (configuration not stated)	0.1	2.4	4.9*	-2.9	0.7	4.1
CC1(C)CC(=O)C2=C(C1)N(c1sc3c(c1C#N)CCCC3)C(N)=C(C#N)C2c1ccc2c(c1)OCO2 (configuration not stated)	-0.1	13.1	0.7	4.9	.	.
CCOc1ccc(C2CC(=O)NC(SCC(=O)Nc3ccc(Br)cc3)=C2C#N)cc1 (configuration not stated)	-0.2	6.4	-0.2	-4.0	.	.
CCN1C(=O)CC(N2CCC(C(=O)N3CCOCC3)CC2)C1=O (configuration not stated)	-0.2	0.8	15.1*	-3.9	1.0	14.2
Cc1ccc(Oc2nc3ccccn3c(=O)c2/C=C(\C#N)C(=O)N2CCOCC2)cc1	0.4	1.7	4.9*	3.2	-0.8	-9.7
CCN(CC)CCN1C(=O)c2ccccc2NC1c1ccc(Cl)cc1 (configuration not stated)	0.0	-0.8	7.6*	0.9	1.1	18.2
CC1=C(C(=O)OCCc2ccccc2)C(c2ccc(C)s2)NC(=O)N1 (configuration not stated)	-0.1	2.2	5.1*	-6.6	-0.2	-13.0
Cc1cc(Cl)cc2sc(NC(=O)c3ccccc3S(C)(=O)=O)nc12	0.1	10.2	-0.7	12.3	.	.
CCC(=O)Nc1sc2c(c1C(=O)Nc1ccccc1C(=O)OC)CCC(C(C)(C)C)C2 (configuration not stated)	-0.1	-1.0	5.2*	1.4	-0.9	-12.4
COCCOC(=O)C1=C(N)Oc2c(oc(CO)cc2=O)C1c1c(F)cccc1Cl (configuration not stated)	0.2	13.0	5.7*	-14.7	-0.1	9.1
CCOCCCNC(=O)c1cc([N+](=O)[O-])ccc1Cl	-0.1	6.3	22.7*	10.5	0.7	-4.5
O=C(CNC(=O)C1CCCCC1)NNC(=O)c1ccccc1Br	-0.1	0.8	5.8*	6.8	-0.7	1.1
CC(NS(=O)(=O)c1ccccc1)C1C2CC3CC(C2)CC1C3 (configuration not stated)	0.3	-0.8	2.8	-15.6	.	.
O=C(Nc1ccnn1C1CCN(Cc2ccccc2F)CC1)C1CCCC1	-0.1	-8.6	5.3*	-0.4	-1.2	-16.4
